Source: PubChem BioAssay (NCATS)
Records with an inconclusive call do not appear. Activity calls are given as the source filed them. Unless noted, calls come from the whole dose curve.

Experiments:
[1] = Primary qHTS for inhibitors of SARS-S pseudo-typed particle cell entry (AID 1479145); details: SARS-S pseudotyped particle cell entry, luciferase reporter; series mostly up to 57.1 µM; note: nearly all actives have a fitted effect of over 45% in size
[2] = Primary qHTS for Huh7 cytotoxicity: counterscreen for inhibitors of MERS-S pseudotyped particle cell entry (AID 1479147); details: cell viability read-out; series mostly up to 57.1 µM
[3] = Primary qHTS for inhibitors of MERS-S pseudo-typed particle cell entry (AID 1479149); details: MERS-S pseudotyped particle entry, luciferase; series mostly up to 57.1 µM; note: nearly all actives have a fitted effect of over 60% in size
[4] = Primary qHTS for Vero E6 cytotoxicity: counterscreen for inhibitors of SARS-S pseudo-typed particle cell entry (AID 1479150); details: cell viability; series mostly up to 57.1 µM
[5] = molecular target: Protein phosphatase 1D (Homo sapiens) (UniProt O15297); test: RapidFire Mass Spectrometry qHTS Assay for Modulators of WT P53-Induced Phosphatase 1 (WIP1) (AID 1347424; active = well fitted curve in the direction sought with a large enough effect; an effect the other way counts as inactive or inconclusive;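 note: amount of dephosphorylated VEPPL-S-QETFS peptide product formed by WIP1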); details: WIP1 dephosphorylation of phosphopeptide, RapidFire MS; series mostly up to 128 µM
Procedure, shortened: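 10 nM WIP1 + cpd, 1 h RT; + 2 uM VEPPL-pS-QETFS, 5 min RT; stop 0.5% formic acid; labelled product standard 1 uM; RapidFire MS. Buffer 50 mM Tris pH 7.5, 30 mM MgCl2, 1 mM TCEP.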

[6] = molecular target: Protein phosphatase 1D (Homo sapiens) (UniProt O15297); test: Rhodamine-PBP qHTS Assay for Modulators of WT P53-Induced Phosphatase 1 (WIP1) (AID 1347425; active = well fitted curve in the direction sought with a large enough effect; an effect the other way counts as inactive or inconclusive); details: recombinant WIP1, Rhodamine-PBP phosphate fluorescence, real-time; series mostly up to 116 µM
Procedure, shortened: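 Steps: enzyme with Rh-PBP sensor and compounds, room-temperature incubation of 1 hr, baseline read, addition of VEPPL-pS-QETFS (10 uM final), kinetic fluorescence reads at 525/598 nm. Activity equals final minus baseline signal.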

Measured: Potency

Protein phosphatase 1D (Homo sapiens), sequence (O15297 whole entry, looked up): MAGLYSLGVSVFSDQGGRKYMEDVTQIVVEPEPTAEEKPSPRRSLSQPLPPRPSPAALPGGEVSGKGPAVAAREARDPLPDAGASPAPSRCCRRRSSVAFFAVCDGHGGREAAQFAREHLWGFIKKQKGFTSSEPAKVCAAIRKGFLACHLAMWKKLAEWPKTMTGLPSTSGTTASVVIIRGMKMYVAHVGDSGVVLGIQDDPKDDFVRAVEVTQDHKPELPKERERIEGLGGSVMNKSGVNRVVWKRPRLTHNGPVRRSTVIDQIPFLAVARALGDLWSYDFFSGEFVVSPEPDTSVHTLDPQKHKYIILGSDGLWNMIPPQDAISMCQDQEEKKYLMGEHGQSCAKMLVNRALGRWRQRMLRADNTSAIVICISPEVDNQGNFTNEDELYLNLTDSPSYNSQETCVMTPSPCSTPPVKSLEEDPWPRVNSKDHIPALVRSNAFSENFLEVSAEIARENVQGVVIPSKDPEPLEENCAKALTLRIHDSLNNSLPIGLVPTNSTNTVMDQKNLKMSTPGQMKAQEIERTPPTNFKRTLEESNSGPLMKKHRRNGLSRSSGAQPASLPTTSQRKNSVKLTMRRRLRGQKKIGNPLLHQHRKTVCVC

CC(C)(C)NCC(O)c1ccc(O)c(CO)c1 (stereo unspecified)
inactive: [1] | [2] | [3] | [4]

O=S(=O)(O)C(F)(F)C(F)(F)C(F)(F)C(F)(F)F
inactive: [5] | [6]

COC(=O)c1ccc2c(C(=Nc3ccc(N(C)C(=O)CN4CCN(C)CC4)cc3)c3ccccc3)c(O)[nH]c2c1
inactive: [1] | [2] | [3] | [4]

C[C@@H]1CN(c2c(F)c(N)c3c(=O)c(C(=O)O)cn(C4CC4)c3c2F)C[C@H](C)N1
inactive: [1] | [2] | [3] | [4]

CCCCCCCCCCCCCC(=O)OC(C)C
inactive: [1] | [2] | [3] | [4]

C/C(=C1\CCOC(=O)S1)N(C=O)Cc1cnc(C)nc1N
inactive: [1] | [2] | [3] | [4]

NC1=NC(=O)N2CC12 (stereo unspecified)
inactive: [1] | [2] | [3] | [4]

Nc1nc2c(ncn2CCC(CO)CO)c(=O)[nH]1
inactive: [1] | [2] | [3] | [4]

CS(=O)(=O)c1ccc(C(=O)Nc2ccc(Cl)c(-c3ccccn3)c2)c(Cl)c1
inactive: [1] | [2] | [3] | [4]

NC(CO)C(=O)NNCc1ccc(O)c(O)c1O (stereo unspecified)
inactive: [1] | [2] | [3] | [4]

NCCS
inactive: [1] | [2] | [3] | [4]

COc1c(N2CCNC(C)C2)c(F)cc2c(=O)c(C(=O)O)cn(C3CC3)c12 (stereo unspecified)
inactive: [1] | [2] | [3] | [4]

O=C1NS(=O)(=O)c2ccccc21
inactive: [1] | [2] | [3] | [4]

CCCCC(CC)COC(=O)/C=C/c1ccc(OC)cc1 (stereo unspecified)
inactive: [1] | [2] | [3] | [4]

CC1=NN(c2ccccc2)C(=O)C1
inactive: [1] | [2] | [3] | [4]

S=c1[nH]c2ccccc2s1
inactive: [1] | [2] | [3] | [4]

O=C(O)CNC(=O)CNC(=O)CNC(=O)CSC(=O)c1ccccc1
inactive: [1] | [2] | [3] | [4]

[O-][n+]1cccc(/C(Cl)=N/OC[C@@H](O)CN2CCCCC2)c1
inactive: [1] | [2] | [3] | [4]

CC[N+](C)(CC)CCOC(=O)C(O)(c1ccccc1)C1CCCCC1 (stereo unspecified)
inactive: [1] | [2] | [3] | [4]

C=CCNC(N)=S
inactive: [1] | [2] | [3] | [4]

COc1ncnc(NS(=O)(=O)c2ccc(N)cc2)c1OC
inactive: [1] | [2] | [3] | [4]

CCN1CCN(c2cc3c(cc2F)c(=O)c(C(=O)O)cn3C2CC2)CC1
inactive: [1] | [2] | [3] | [4]

COc1ccccc1O
inactive: [1] | [2] | [3] | [4]

Cn1c(NCCN(CCO)CCCc2ccc([N+](=O)[O-])cc2)cc(=O)n(C)c1=O
inactive: [1] | [2] | [3] | [4]

CNCc1ccc(-c2[nH]c3cc(F)cc4c3c2CCNC4=O)cc1
inactive: [1] | [2] | [3] | [4]

O=C(Nc1cccc(C2=NCCN2)c1)Nc1cccc(C2=NCCN2)c1
inactive: [1] | [2] | [3] | [4]

CC(C)C[C@H](NC(=O)[C@@H](O)[C@H](N)Cc1ccccc1)C(=O)O
inactive: [1] | [2] | [3] | [4]

Cc1c(C)c2c(c(C)c1OC(=O)c1cccnc1)CC[C@@](C)(CCC[C@H](C)CCC[C@H](C)CCCC(C)C)O2
inactive: [1] | [2] | [3] | [4]

CC(=O)N[C@@H](CCC(N)=O)C(=O)O
inactive: [1] | [2] | [3] | [4]

CCCCC(CC)COC(=O)c1ccc(N(C)C)cc1 (stereo unspecified)
inactive: [1] | [2] | [3] | [4]

CN(C(=O)C(Cl)Cl)c1ccc(OC(=O)c2ccco2)cc1
inactive: [1] | [2] | [3] | [4]

N[C@H]1C(O)O[C@H](CO)[C@@H](O)[C@@H]1O (stereo partly specified)
inactive: [1] | [2] | [3] | [4]

CN1[C@@H]2CC[C@H]1CC(OC(=O)C(O)c1ccccc1)C2 (stereo partly specified)
inactive: [1] | [2] | [3] | [4]

CC(=O)Oc1cccc(C)c1
inactive: [1] | [2] | [3] | [4]

CC(=O)Nc1ccc(O)cc1
inactive: [1] | [2] | [3] | [4]

O=C(O)CC(O)C(=O)O (stereo unspecified)
inactive: [1] | [2] | [3] | [4]

CCc1c(C)[nH]c2c1C(=O)C(CN1CCOCC1)CC2 (stereo unspecified)
inactive: [1] | [2] | [3] | [4]

CC(=O)Oc1ccccc1C(=O)O
inactive: [1] | [2] | [3] | [4]

NCCCC(N)(C(=O)O)C(F)F (stereo unspecified)
inactive: [1] | [2] | [3] | [4]

COc1ccc2cc(CCC(C)=O)ccc2c1
inactive: [1] | [2] | [3] | [4]

CCCCCCCCCCC(CO)CCCCCCCC (stereo unspecified)
inactive: [1] | [2] | [3] | [4]

CN1CCN(c2c(F)cc3c(=O)c(C(=O)O)cn4c3c2OCN4C)CC1
inactive: [1] | [2] | [3] | [4]
